Screening data (PubChem BioAssay)
This is a sample that favours compounds with a hit; in the whole collection about 7.7% have one here.
Sm TGR block: qHTS Assay for the Inhibitors of Schistosoma Mansoni Peroxiredoxins; Schistosoma mansoni thioredoxin glutathione reductase (TGR), Q962Y6; 360,000 compounds, 3% hits; AID 485364, 2010; purified TGR, DTNB reduction, TNB absorbance 405 nm; Potency, µM (series often up to 114 µM), inactives show at the highest dose activity change, negative = inhibition, hits mostly inhibitors; note: potency is the fitted concentration of half-maximal effect; nearly all actives have a fitted effect of over 60% in size
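TGR 20 nM + NADPH 100 uM (dispensed conc.), cpd preinc 15 min RT; start with NADPH (500 uM addition) then DTNB (15 mM addition). Kinetic TNB absorbance, 405 nm filter. Four-parameter Hill fit across titration.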
FBPA Giardia inh: qHTS Assay for Inhibitors of Fructose-1,6-bisphosphate Aldolase from Giardia Lamblia. A8B2U2. purified Giardia FBPA. Potency, µM (doses to about 59.6 µM), for inactives: top-dose activity, negative = inhibition, actives largely listed as inhibitors. 290,000 compounds, 0.71% hits. AID 2451, 2010; note: potency is the fitted concentration of half-maximal effect; nearly all actives have a fitted effect of over 55% in size
Target sequence (A8B2U2 whole entry, looked up): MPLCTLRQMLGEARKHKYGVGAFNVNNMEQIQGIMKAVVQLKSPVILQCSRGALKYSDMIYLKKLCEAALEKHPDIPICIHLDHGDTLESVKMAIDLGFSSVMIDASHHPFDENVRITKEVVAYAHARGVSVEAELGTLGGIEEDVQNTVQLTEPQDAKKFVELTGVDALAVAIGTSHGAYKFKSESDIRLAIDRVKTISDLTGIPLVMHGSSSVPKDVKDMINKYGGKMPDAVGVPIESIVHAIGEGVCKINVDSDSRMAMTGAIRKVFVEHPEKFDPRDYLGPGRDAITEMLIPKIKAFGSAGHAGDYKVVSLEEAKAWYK
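Giardia FBPA (40 nM reagent) was preincubated 10 min at RT with compound (up to 57.5 uM final), then substrate plus GAPDH/TPI/NAD/arsenate coupling system with diaphorase/resazurin was added; resorufin fluorescence (525/598 nm) was read after 20 min.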
FMDV antiviral: High Throughput Screening for Foot and Mouth Disease Virus Antivirals; Potency, µM (doses to about 57.9 µM), for the others: top-dose activity change, negative = inhibition, actives largely listed as inhibitors; 410,000 compounds, 1.2% hits; FMDV antiviral cell-based qHTS; calls by dose curve; tested in HEK293T cells; note: read-out not given here; potency is the fitted concentration of half-maximal effect; nearly all actives have a fitted effect of over 45% in size
RE007 growth inh: qHTS Assay for Inhibitors of the HIV-1 protein Vpr. S. pombe RE007 Vpr strain, BacTiter-Glo ATP luminescence, 24 h. Potency, µM (highest dose often 92.2 µM), without a hit: top-dose activity change, negative = less growth, most hits filed as inhibitors. 360,000 compounds, 0.21% hits; active = well fitted falling curve with a large enough effect; inconclusive = small, poorly fitted or top-dose-only effect; inactive = no such curve, though single readings can be large or run the other way; note: potency is the fitted concentration of half-maximal effect; nearly all actives have a fitted effect of over 50% in size
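Fission yeast strain RE007, carrying one chromosomally integrated HIV-1 vpr copy, was seeded at OD 0.01 in PMG+AL medium with 23 nL pinned compound. After 24 h at 30 °C and 99% humidity, viability was read by BacTiter-Glo luminescence.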
HCMV inh: qHTS Assay for inhibitors of the human cytomegalovirus (HCMV); HFF cells, HCMV-luciferase reporter, 72 h; stronger effect = lower value; 410,000 compounds, 4.5% hits; activity change, negative = inhibition, % at 57.5 µM; in the data active = activity change below about -60%; inconclusive = no clear call, values can overlap the other calls; inactive = above about -39%
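HFF cells seeded 16 h at 37C, treated with compounds, infected with luciferase-reporter HCMV at MOI 1 PFU/cell; luciferase read at 72 h post infection, normalized to buffer-only and Salinomycin controls.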
TbPYK inhibitor: qHTS of Trypanosoma Brucei Inhibitors; pyruvate kinase (Trypanosoma brucei), Q57TT1; Potency, µM (top dose mostly 76.8 µM), for the others: at the highest dose activity, negative = inhibition, most hits filed as inhibitors; AID 624173, 2012; 410,000 compounds, 0.12% hits; TbPYK enzyme, Kinase-Glo Plus ATP luminescence, 45 min; note: potency is the fitted concentration of half-maximal effect; nearly all actives have a fitted effect of over 50% in size
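Enzyme and substrate buffer are dispensed first and compound is pin-transferred. ADP at 130 uM final then starts the reaction, which runs 45 min at room temperature. Detection reagent is added for 10 min before luminescence is imaged.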
* hit, by the source's call; ? = inconclusive; nt = not tested or not shown; [ ] = another dose, or the depositor's remark. Unless noted, calls come from the whole dose curve; as a rule, active = well fitted curve in the direction sought with a large enough effect; inconclusive = small, poorly fitted or top-dose-only effect, or another doubt; inactive = no such curve, though single readings can be large; an effect the other way counts as inactive or inconclusive. % is set by controls: 0 for no effect and ±100 for the full control effect.

SMILES	Sm TGR block	FBPA Giardia inh	FMDV antiviral	RE007 growth inh	HCMV inh	TbPYK inhibitor
O=C1Nc2ccc(F)cc2C12SCCS2	?	nt	-4.1%	9.8%	-106.7*	2.0%
COc1ccc(N(C(=O)c2cc3ccccc3oc2=O)C2C=CS(=O)(=O)C2)c(OC)c1 (stereo unspecified)	0.3%	-1.2%	-7.3%	-4.1%	-61.2*	-0.4%
Cc1ccc(CN2C(=O)CN=C(c3ccccc3)c3ccccc32)cc1	1.1%	-24.6%	?	nt	-73.7*	5.6%
O=C(Oc1ccc(Cl)c2cccnc12)c1cccnc1	39.8µM*	9.0%	-27.7%	?	58.1	-2.2%
O=C1/C(=C/c2cccnc2)SC(=S)N1N1CCOCC1	2.82µM*	3.0%	-14.7%	28.4%	-6.4	0.7%
COc1ccccc1C(=O)NCc1ccc2c(c1)CCN2C(=O)c1ccncc1	-5.0%	nt	25.4%	nt	19.8	-8.9%
CC(C)(CNC(=O)c1cnn(-c2nccc(-c3cc4ccccc4o3)n2)c1C1CC1)N1CCOCC1	nt	nt	6.3%	nt	nt	nt
COc1ccc(C(=O)N2CCN(c3nc4ccccc4o3)CC2)cc1OC	-25.1%	2.5%	?	-4.7%	?	-0.9%
CC[C@]12c3[nH]c4ccc(Cl)cc4c3CCN1C(=O)[C@@H](CC(=O)NCc1cccc(C(F)(F)F)c1)C[C@@H]2C(=O)N1CCN(C(=O)c2ccco2)CC1	nt	nt	?	-5.6%	-99.9*	4.5%
CC(O)C1C=CC=CC(=O)OC2CC3OC4C5OC5(C)C(O)CC4(COC(=O)C(O)C(C)CCO1)C2(C)C31CO1 (stereo unspecified)	nt	nt	nt	-12.6%	-97.9*	-7.6%
COc1cc(-c2nc(-c3ccccc3)c(-c3cc([N+](=O)[O-])ccc3C)[nH]2)cc(OC)c1OC	5.2%	-19.8%	-25.2%	-6.6%	-73.2*	5.4%
COC(=O)c1cc2c(c3c4ccccc4n(S(=O)(=O)c4ccc(C)cc4)c13)C(=O)N(CC(C)C)C2	nt	nt	nt	nt	73.0	nt
CN1CCc2cccc3c2[C@H]1Cc1ccc(O)c(O)c1-3	nt	?	?	-9.8%[18.4 µM]	-66.3*	?
Nc1cc(-c2nn[nH]n2)ccc1F	?	5.9%	-19.4%	0.7%	-90.8*	-18.1%
CCOC(=O)Cc1c(Sc2ccccc2)c2cc(C)ccc2n1C	-12.1%	-6.4%	0.0%	-6.1%	-60.4*	-8.6%
COc1ccc(CNC(=O)C(=O)NCC(c2cccs2)S(=O)(=O)c2ccc(F)cc2)cc1 (stereo unspecified)	-30.3%	nt	0.0%	nt	13.5	-4.2%
Cc1onc(-c2c(Cl)cccc2Cl)c1C(=O)N[C@H]1C(=O)N2[C@H]1SC(C)(C)[C@H]2C(=O)O	nt	-5.2%[21.7 µM]	nt	nt	nt	nt
COc1cccc(C(=O)N2CCN(Cc3ccccc3C(F)(F)F)CC2)c1	-0.2%	?	?	0.1%	15.2	-1.6%
O=C(Nc1ccc2oc(-c3cccc(Cl)c3Cl)nc2c1)c1cccc(Br)c1	-8.0%	nt	-5.5%	nt	-74.4*	0.4%
COc1ccc2oc3cc(C)[n+]([O-])c(-c4ccc(Cl)cc4)c3c2c1	0.5%	0.7%	35.5µM*	13.8%	-90.9*	4.1%
COc1cc(C2Nc3ccc4ncccc4c3C3=C2C(=O)CCC3)ccc1O (stereo unspecified)	?	-15.9%	29.1%	?	94.6	-6.0%
O=C(Nc1ccc(Br)cc1F)C1CCN(c2nc3ccccc3[nH]2)CC1	-0.4%	nt	-5.8%	nt	0.0	-8.8%[15.4 µM]
COc1ccc(NC(=O)c2ccco2)cc1NC(=O)C(C)(C)Oc1ccc(Cl)cc1	-13.9%	nt	44.7µM*	nt	-1.1	-7.7%
COc1cccc(/C=C2\SC(=S)N(CCCC(=O)Nc3ccc(C(=O)O)cc3)C2=O)c1	-23.5%	nt	20.8%	2.9%	-79.8*	1.3%
O=S1(=O)N[C@@H](Cc2ccccc2)COc2cccc(N3CCCCC3)c21	nt	nt	nt	nt	5.3	nt
SMILES	Sm TGR block	FBPA Giardia inh	FMDV antiviral	RE007 growth inh	HCMV inh	TbPYK inhibitor
Cc1c(C(=O)NCC2COCCO2)cnn1-c1nccc(-c2cccs2)n1 (stereo unspecified)	nt	nt	32.0%	nt	nt	nt
OC(C#CCN1CCOCC1)c1cccs1 (stereo unspecified)	28.2µM*	-3.7%	6.5%	16.2%	1.7	-4.9%
C=CCN1CC(COCc2ccccc2)OCCS1(=O)=O (stereo unspecified)	nt	nt	nt	nt	-6.3	nt
CN1C2CCC1CC(NC(=O)c1ccc(Cl)cc1)C2 (stereo unspecified)	13.1%	3.9%	7.9%	5.2%	35.0	5.5%
CNC(=O)c1c(NC(=O)c2ccco2)sc2c1CCCC2	-21.4%	nt	12.7%	-11.2%	48.4	-0.6%
Nc1nc(-c2ccc3c(c2)NC(=O)CO3)cs1	?	-14.7%	10.0%	4.9%	1.0	0.3%
CCN(CC)C(=O)c1cccc(-c2csc(C(C)(O)c3ccncc3)n2)c1 (stereo unspecified)	nt	nt	25.1µM*	0.4%[18.4 µM]	-31.6	-0.9%
Cc1cc(C)n2nc(CNC(=O)c3ccccc3Cl)nc2n1	7.3%	nt	-6.3%	nt	24.5	3.0%
Cc1cccc(C)c1NC(=O)c1cc(S(=O)(=O)N2CCc3ccccc3C2)ccc1F	-17.8%	nt	?	nt	-38.4	0.4%
C#CCOCCOCCOCCNc1nc(N2CCN(C(=O)CCCCCCCCCCNC(=O)[C@H](CO)n3cc(CCCSC)nn3)CC2)nc(N2CCN(C(=O)CCCCCCCCCCNC(=O)[C@H](CO)n3cc(CCCSC)nn3)CC2)n1	-27.2%	nt	-10.4%	-4.0%	-70.9*	1.6%
C(=C\c1ccco1)/c1nc2ccccc2[nH]1	3.16µM*	-21.6%	0.0%	-25.9%	?	-20.4%
COc1ccc(CCN2C(=O)CCC2(C)c2nnnn2-c2ccc3c(c2)OCCO3)cc1OC (stereo unspecified)	nt	nt	-11.8%	5.1%	-83.1*	-0.2%
COc1c(-c2ccc(O)c(O)c2)oc2cc(O)cc(O)c2c1=O	28.2µM*	-22.9%	4.8%	-10.9%	40.0	-10.8%
CC/C(=N\Nc1ccc([N+](=O)[O-])cc1)c1ccccc1	-2.8%	1.3%	-11.9%	-1.7%	nt	1.7%
O=C(c1ccoc1)N1CCN(c2cc(-c3ccccc3)nc3cc(-c4ccc(Br)cc4)nn23)CC1	nt	nt	22.4µM*	37.9%	-63.0*	1.6%
COC(=O)COc1c(/C=C\c2nc(O)c([N+](=O)[O-])c(=O)[nH]2)cccc1OC	?	0.6%	3.8%	-7.6%	7.0	0.2%
CCO/C(=C/c1sc2ccc(OC)cc2[n+]1CCCS(=O)(=O)[O-])CC	-7.1%	-0.9%	-19.4%	3.4%[3.69 µM]	14.8	nt
COc1cccc(/C=N/NC(=O)c2ccoc2C)c1O	11.0%	4.9%	-29.2%	-13.3%	-81.8*	-12.9%
CCOc1ccc2cc(C3CC(c4ccco4)=NN3S(C)(=O)=O)c(=O)[nH]c2c1 (stereo unspecified)	3.16µM*	-12.2%	51.1%	-8.3%	-17.4	6.6%
Cc1noc(C)c1-c1cc(N(C)Cc2ccco2)ncn1	nt	-10.2%	-13.0%	nt	nt	nt
Cn1c(-c2ccc(Br)o2)nc2cc(Br)ccc21	12.6µM*	0.4%	2.0%	-7.7%	-8.5	?
CN(C)c1nc(-c2cccc(NS(C)(=O)=O)c2)nc2ccccc12	nt	1.4%	-6.3%	nt	nt	nt
Oc1cc(O)c2c(c1)O[C@H](c1ccc(O)c(O)c1)[C@@H](O)C2	20.6%	-5.4%	-22.6%	0.4%[18.4 µM]	-28.9	0.2%
COc1ccc(N/N=C/c2c(C(=O)O)ccc3ccccc23)cc1	?	-11.0%	5.0%	-6.2%	-99.5*	13.3%
